# Laboratory results as given in the supplement of paper PMC8728848.
# This is one part of a sample in which the strongest signals are shown more often than they occur.
# B1: Mermaid2 (Stilbonema majum) (protein)
# chain: MGSSHHHHHHSSGLVPRGSHMAASGWLRSPQGTVVKLYRRSLSWSKADEFCKDVDGRLVVDRTADMHLFLIKNVLKEKKSRVWVGLRRTAPHSRTWIWSDGTRQNEDDLNTNLWLRDEPNDAAGEEECALFMYSPWEKAWGLNDYLCRGGCRSYQFICEKGIR
# Experiments:
# Experiment in all cases: glycan array binding signal (z-score within array); higher = stronger binding
# Conditions in all cases: glycan notation: IUPAC condensed, linker removed
# [1] = biological target: Fuc(a1-2)Gal(b1-3)GlcNAc(b1-3)[Neu5Ac(a2-6)Gal(b1-4)GlcNAc(b1-6)]Gal(b1-4)Glc
# How it was run: (§1)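 Glycan array data were curated from 3228 arrays in the Consortium for Functional Glycomics database and kept only where the protein sequence was available. Glycan names were converted to IUPAC-condensed notation, and columns mapping to the same glycan were averaged. The binding signal is a within-array Z-score, averaged across arrays of the same protein sequence at different concentrations or buffers and across linkers. Negative Z-scores can be read as non-binding.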
# [2] = biological target: Fuc(a1-2)Gal(b1-4)GlcNAc(b1-2)Man
# How it was run: as §1
# [3] = biological target: Fuc(a1-2)Gal(b1-4)GlcNAc(b1-3)Gal(b1-4)GlcNAc
# How it was run: as §1
# [4] = biological target: Fuc(a1-2)Gal(b1-4)[Fuc(a1-3)]GlcNAc
# How it was run: as §1
# [5] = biological target: Fuc(a1-2)Gal6S(b1-3)GlcNAc
# How it was run: as §1
# [6] = biological target: Fuc(a1-2)Gal6S(b1-3)GlcNAc6S
# How it was run: as §1
# [7] = biological target: Fuc(a1-2)[Gal(a1-3)]Gal(b1-4)Glc
# How it was run: as §1
# [8] = biological target: Fuc(a1-2)[Gal(a1-3)]Gal(b1-4)GlcNAc(b1-3)[Fuc(a1-2)[Gal(a1-3)]Gal(b1-4)GlcNAc(b1-6)]GalNAc
# How it was run: as §1
# [9] = biological target: Fuc(a1-2)[GalNAc(a1-3)]Gal(b1-4)GlcNAc(b1-3)Gal(b1-4)GlcNAc
# How it was run: as §1
# [10] = biological target: Fuc(a1-2)[GalNAc(b1-3)]Gal
# How it was run: as §1
# [11] = biological target: Fuc(a1-3)[Gal(b1-4)]GlcNAc(b1-3)Gal(b1-3)[Fuc(a1-4)]GlcNAc
# How it was run: as §1
# Gal(b1-2)Gal = biological target: Gal(b1-2)Gal
# How it was run: as §1
# [12] = biological target: Gal(b1-3)GalNAc(a1-3)[Fuc(a1-2)]Gal(b1-4)Glc
# How it was run: as §1
# [13] = biological target: Gal(b1-3)GlcNAc(b1-3)Gal(b1-4)GlcNAc(b1-3)Gal(b1-4)GlcNAc(b1-2)[Gal(b1-3)GlcNAc(b1-3)Gal(b1-4)GlcNAc(b1-3)Gal(b1-4)GlcNAc(b1-6)]Man(a1-6)[Gal(b1-3)GlcNAc(b1-3)Gal(b1-4)GlcNAc(b1-3)Gal(b1-4)GlcNAc(b1-2)Man(a1-3)]Man(b1-4)GlcNAc(b1-4)[Fuc(a1-6)]GlcNAc
# How it was run: as §1
# [14] = biological target: Gal(b1-3)GlcNAc(b1-3)Gal(b1-4)[Fuc(a1-3)]GlcNAc
# How it was run: as §1
# [15] = biological target: Gal(b1-3)[Fuc(a1-4)]GlcNAc(b1-3)Gal(b1-4)[Fuc(a1-3)]GlcNAc
# How it was run: as §1
# Gal(b1-4)Gal = biological target: Gal(b1-4)Gal
# How it was run: as §1
# [16] = biological target: Gal(b1-4)GalNAc(b1-3)[Fuc(a1-2)]Gal(b1-4)GlcNAc
# How it was run: as §1
# Gal(b1-4)Glc = biological target: Gal(b1-4)Glc
# How it was run: as §1
# Gal(b1-4)GlcNAc(b1-2)Man = biological target: Gal(b1-4)GlcNAc(b1-2)Man
# How it was run: as §1
# [17] = biological target: Gal(b1-4)GlcNAc(b1-2)Man(a1-3)[Gal(b1-4)GlcNAc(b1-2)Man(a1-6)][Gal(b1-4)GlcNAc(b1-4)]Man(b1-4)GlcNAc(b1-4)[Fuc(a1-6)]GlcNAc
# How it was run: as §1
# [18] = biological target: Gal(b1-4)GlcNAc(b1-2)Man(a1-3)[Man(a1-6)]Man(b1-4)GlcNAc(b1-4)GlcNAc
# How it was run: as §1
# [19] = biological target: Gal(b1-4)GlcNAc(b1-2)[Gal(b1-4)GlcNAc(b1-4)]Man(a1-3)[Gal(b1-4)GlcNAc(b1-2)Man(a1-6)]Man(b1-4)GlcNAc(b1-4)GlcNAc
# How it was run: as §1
# [20] = biological target: Gal(b1-4)GlcNAc(b1-2)[Gal(b1-4)GlcNAc(b1-4)]Man(a1-3)[GlcNAc(b1-4)][Gal(b1-4)GlcNAc(b1-2)[Gal(b1-4)GlcNAc(b1-6)]Man(a1-6)]Man(b1-4)GlcNAc(b1-4)GlcNAc
# How it was run: as §1
# [21] = biological target: Gal(b1-4)GlcNAc(b1-3)Gal(b1-4)GlcNAc(b1-2)Man(a1-3)[Gal(b1-4)GlcNAc(b1-3)Gal(b1-4)GlcNAc(b1-2)Man(a1-6)]Man(b1-4)GlcNAc(b1-4)[Fuc(a1-6)]GlcNAc
# How it was run: as §1
# [22] = biological target: Gal(b1-4)GlcNAc(b1-3)Gal(b1-4)GlcNAc(b1-2)[Gal(b1-4)GlcNAc(b1-3)Gal(b1-4)GlcNAc(b1-6)]Man(a1-6)[Gal(b1-4)GlcNAc(b1-3)Gal(b1-4)GlcNAc(b1-2)Man(a1-3)]Man(b1-4)GlcNAc(b1-4)GlcNAc
# How it was run: as §1
# [23] = biological target: Gal(b1-4)GlcNAc(b1-3)Gal(b1-4)GlcNAc(b1-3)Gal(b1-4)GlcNAc
# How it was run: as §1
# [24] = biological target: Gal(b1-4)GlcNAc(b1-6)GalNAc
# How it was run: as §1
binder,measurement,setting,value
B1,glycan array binding signal (z-score),[1],0.333
same,glycan array binding signal (z-score),[2],1.76
same,glycan array binding signal (z-score),[3],-0.575
same,glycan array binding signal (z-score),[4],0.558
same,glycan array binding signal (z-score),[5],-0.388
same,glycan array binding signal (z-score),[6],4.48
same,glycan array binding signal (z-score),[7],-0.23
same,glycan array binding signal (z-score),[8],-0.477
same,glycan array binding signal (z-score),[9],-0.302
same,glycan array binding signal (z-score),[10],-0.551
same,glycan array binding signal (z-score),[11],-0.144
same,glycan array binding signal (z-score),Gal(b1-2)Gal,-0.539
same,glycan array binding signal (z-score),[12],3.31
same,glycan array binding signal (z-score),[13],4.69
same,glycan array binding signal (z-score),[14],-0.471
same,glycan array binding signal (z-score),[15],-0.152
same,glycan array binding signal (z-score),Gal(b1-4)Gal,6.71
same,glycan array binding signal (z-score),[16],0.467
same,glycan array binding signal (z-score),Gal(b1-4)Glc,-0.205
same,glycan array binding signal (z-score),Gal(b1-4)GlcNAc(b1-2)Man,1.07
same,glycan array binding signal (z-score),[17],-0.652
same,glycan array binding signal (z-score),[18],3.75
same,glycan array binding signal (z-score),[19],0.034
same,glycan array binding signal (z-score),[20],-0.17
same,glycan array binding signal (z-score),[21],-0.278
same,glycan array binding signal (z-score),[22],5.21
same,glycan array binding signal (z-score),[23],0.308
same,glycan array binding signal (z-score),[24],-0.317
